Measurements: PubChem BioAssay AID1159580 (chemical genetic matrix, 2015)
Screen size: about 5,500 compounds; about 2,000 (36%) were called active. Not shown: some 18% with an inconclusive outcome. Cut-off read from the data, not from the text of the source: active = normalized growth mostly below about 0.91 (no sharp cut-off); inconclusive = no clear call, values can overlap the other calls; inactive = mostly above about 0.92. Some of the results follow.

Test: chemical genetic growth profiling, strain panel (AID 1159580);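 note: tested at 20 µM; growth read once vehicle control cultures reached saturation at 30 °C; 1 = growth at the plate median or of vehicle wells; lower values mean less growth of the strain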
Settings: growth OD

Measured: normalized growth

COC(=O)C[C@H]1C(C)(C)C2(O)OC34CC2C(=O)[C@]1(C)C3CC[C@]1(C)C4=CC(=O)O[C@H]1c1ccoc1 (some centres not stated)
inactive: S. cerevisiae deletion strains, locus YJR043C, strain POL32, stronger effect = lower value 0.992 | S. cerevisiae deletion strains, locus YJR066W, strain TOR1, stronger effect = lower value 0.92 | S. cerevisiae deletion strains, locus YKL009W, strain mrt4, stronger effect = lower value 1.03 | S. cerevisiae deletion strains, locus YKL068W, stronger effect = lower value 1.01 | S. cerevisiae deletion strains, locus YKL085W, strain MDH1 (second series), stronger effect = lower value 1.02 | S. cerevisiae deletion strains, locus YKL085W, strain MDH1, stronger effect = lower value 1.02 | S. cerevisiae deletion strains, locus YKL160W, strain elf1, stronger effect = lower value 1.01 | S. cerevisiae deletion strains, locus YKL190W, strain CNB1, stronger effect = lower value 0.994 | S. cerevisiae deletion strains, locus YKR001C, strain vps1, stronger effect = lower value 1.01 | S. cerevisiae deletion strains, locus YKR026C, strain gcn3, stronger effect = lower value 0.991 | S. cerevisiae deletion strains, locus YKR091W, strain srl3, stronger effect = lower value 0.985 | S. cerevisiae deletion strains, locus YLL001W, strain dnm1, stronger effect = lower value 1.02 | S. cerevisiae deletion strains, locus YLL026W, stronger effect = lower value 0.998 | S. cerevisiae deletion strains, locus YLL041C, strain sdh2, stronger effect = lower value 0.979 | S. cerevisiae deletion strains, locus YLR027C, strain aat2, stronger effect = lower value 1 | S. cerevisiae deletion strains, locus YLR039C, strain RIC1, stronger effect = lower value 1.05 | S. cerevisiae deletion strains, locus YLR058C, strain SHM2, stronger effect = lower value 1 | S. cerevisiae deletion strains, locus YLR102C, strain apc9, stronger effect = lower value 1.01 | S. cerevisiae deletion strains, locus YLR113W, strain HOG1, stronger effect = lower value 1.01 | S. cerevisiae deletion strains, locus YLR221C, strain rsa3, stronger effect = lower value 0.991 | S. cerevisiae deletion strains, locus YLR258W, strain gsy2, stronger effect = lower value 0.989 | S. cerevisiae deletion strains, locus YLR262C, strain YPT6 (second series), stronger effect = lower value 1 | S. cerevisiae deletion strains, locus YLR262C, strain YPT6, stronger effect = lower value 1.08 | S. cerevisiae deletion strains, locus YLR268W, strain sec22, stronger effect = lower value 0.998 | S. cerevisiae deletion strains, locus YLR320W, strain mms22, stronger effect = lower value 0.989 | S. cerevisiae deletion strains, locus YLR342W, strain FKS1, stronger effect = lower value 0.977 | S. cerevisiae deletion strains, locus YLR357W, strain rsc2, stronger effect = lower value 0.999 | S. cerevisiae deletion strains, locus YLR370C, strain arc18, stronger effect = lower value 0.967 | S. cerevisiae deletion strains, locus YLR371W, strain rom2, stronger effect = lower value 0.998 | S. cerevisiae deletion strains, locus YLR384C, strain iki3, stronger effect = lower value 0.975 | S. cerevisiae deletion strains, locus YLR418C, strain cdc73, stronger effect = lower value 1.03 | S. cerevisiae deletion strains, locus YML016C, strain PPZ1, stronger effect = lower value 1 | S. cerevisiae deletion strains, locus YML032C, strain rad52, stronger effect = lower value 1.01 | S. cerevisiae deletion strains, locus YML120C, strain ndi1, stronger effect = lower value 0.981 | S. cerevisiae deletion strains, locus YML124C, strain tub3, stronger effect = lower value 1.01 | S. cerevisiae deletion strains, locus YMR058W, strain fet3, stronger effect = lower value 0.999 | S. cerevisiae deletion strains, locus YMR078C, strain ctf18, stronger effect = lower value 1.01 | S. cerevisiae deletion strains, locus YMR125W, strain sto1, stronger effect = lower value 0.982 | S. cerevisiae deletion strains, locus YMR129W, stronger effect = lower value 0.994 | S. cerevisiae deletion strains, locus YMR205C, strain PFK2, stronger effect = lower value 1.01 | S. cerevisiae deletion strains, locus YMR223W, strain ubp8, stronger effect = lower value 1.01 | S. cerevisiae deletion strains, locus YMR231W, strain pep5, stronger effect = lower value 0.957 | S. cerevisiae deletion strains, locus YMR307W, strain GAS1, stronger effect = lower value 0.93 | S. cerevisiae deletion strains, locus YNL067W, strain RPL9B, stronger effect = lower value 1 | S. cerevisiae deletion strains, locus YNL071W, strain lat1, stronger effect = lower value 0.989 | S. cerevisiae deletion strains, locus YNL153C, strain GIM3, stronger effect = lower value 1.01 | S. cerevisiae deletion strains, locus YNL183C, strain NPR1, stronger effect = lower value 0.931 | S. cerevisiae deletion strains, locus YNL209W, strain ssb2, stronger effect = lower value 0.984 | S. cerevisiae deletion strains, locus YNL233W, strain BNI4, stronger effect = lower value 0.985 | S. cerevisiae deletion strains, locus YNL248C, strain rpa49, stronger effect = lower value 1 | S. cerevisiae deletion strains, locus YNL250W, strain rad50, stronger effect = lower value 1.01 | S. cerevisiae deletion strains, locus YNL271C, strain bni1, stronger effect = lower value 1.01 | S. cerevisiae deletion strains, locus YNL298W, strain CLA4, stronger effect = lower value 1 | S. cerevisiae deletion strains, locus YNL307C, strain MCK1, stronger effect = lower value 1 | S. cerevisiae deletion strains, locus YNL322C, strain KRE1 (second series), stronger effect = lower value 0.981 | S. cerevisiae deletion strains, locus YNR049C, strain mso1, stronger effect = lower value 0.988 | S. cerevisiae deletion strains, locus YNR052C, strain pop2, stronger effect = lower value 1.01 | S. cerevisiae deletion strains, locus YOL006C, strain TOP1, stronger effect = lower value 1.01 | S. cerevisiae deletion strains, locus YOL012C, strain htz1 0.65 | S. cerevisiae deletion strains, locus YOL147C, strain pex11, stronger effect = lower value 1.01 | S. cerevisiae deletion strains, locus YOR001W, strain rrp6, stronger effect = lower value 0.953 | S. cerevisiae deletion strains, locus YOR061W, strain CKA2, stronger effect = lower value 1.01 | S. cerevisiae deletion strains, locus YOR069W, strain VPS5, stronger effect = lower value 0.997 | S. cerevisiae deletion strains, locus YOR070C, strain gyp1, stronger effect = lower value 0.992 | S. cerevisiae deletion strains, locus YOR080W, strain dia2, stronger effect = lower value 0.988 | S. cerevisiae deletion strains, locus YOR083W, strain WHI5, stronger effect = lower value 1.02 | S. cerevisiae deletion strains, locus YOR106W, strain vam3, stronger effect = lower value 1.03 | S. cerevisiae deletion strains, locus YOR136W, strain idh2, stronger effect = lower value 1.01 | S. cerevisiae deletion strains, locus YOR144C, strain elg1, stronger effect = lower value 1.02 | S. cerevisiae deletion strains, locus YOR184W, strain ser1, stronger effect = lower value 0.996 | S. cerevisiae deletion strains, locus YOR231W, strain MKK1, stronger effect = lower value 1.01 | S. cerevisiae deletion strains, locus YOR265W, strain rbl2, stronger effect = lower value 0.984 | S. cerevisiae deletion strains, locus YOR270C, strain vph1, stronger effect = lower value 0.98 | S. cerevisiae deletion strains, locus YOR290C, strain snf2, stronger effect = lower value 0.97 | S. cerevisiae deletion strains, locus YOR316C, strain cot1, stronger effect = lower value 1.02 | S. cerevisiae deletion strains, locus YPL051W, strain arl3, stronger effect = lower value 1.01 | S. cerevisiae deletion strains, locus YPL078C, strain atp4, stronger effect = lower value 1.01 | S. cerevisiae deletion strains, locus YPL106C, strain sse1, stronger effect = lower value 0.969 | S. cerevisiae deletion strains, locus YPL240C, strain hsp82, stronger effect = lower value 0.988 | S. cerevisiae deletion strains, locus YPL241C, strain CIN2, stronger effect = lower value 1 | S. cerevisiae deletion strains, locus YPL256C, strain CLN2, stronger effect = lower value 0.942 | S. cerevisiae deletion strains, locus YPR119W, strain clb2, stronger effect = lower value 1.01 | S. cerevisiae deletion strains, locus YPR141C, strain kar3, stronger effect = lower value 1.01 | S. cerevisiae deletion strains, locus YPR163C, strain tif3, stronger effect = lower value 1.01 | S. cerevisiae deletion strains, locus YPR167C, strain met16, stronger effect = lower value 1.01 | S. cerevisiae deletion strains, strain wtn01, stronger effect = lower value 1 | S. cerevisiae strains, strain wild type, stronger effect = lower value 0.996
